# Bioassay records: PubChem BioAssay, National Center for Advancing Translational Sciences (NCATS)
# DT40 TDP1 no CPT: qHTS for Inhibitors of human tyrosyl-DNA phosphodiesterase 1 (TDP1): qHTS in cells in absence of CPT; Potency, µM (titrated, usually from 46.2 µM), inactives show top-dose activity change, negative = growth inhibition, usual class: inhibitors; 420,000 tested, 15% active; DT40 Tdp1-/- hTDP1 cells, no CPT, ATP luminescence, 48 h; note: nearly all actives have a fitted effect of over 55% in size
#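 Cells were dispensed at 400 per well, compounds added by pin tool, plates incubated ≥48 hr at 37 °C, then CellTiter-Glo added for 30 min at room temperature before luminescence reading. Line: DT40 Tdp1-/- complemented with hTDP1; camptothecin omitted.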
# TDP1 block: blocks human tyrosyl-DNA phosphodiesterase 1; Q9NUW8; recombinant TDP1, AlphaScreen DNA substrate cleavage; Potency, µM (series often up to 130 µM), inactives show at the top dose activity change, negative = inhibition, actives largely listed as inhibitors; 350,000 tested, 0.28% active; note: nearly all actives have a fitted effect of over 40% in size
#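 Steps: enzyme plus compound, 15 min RT; add biotin/phosphotyrosine-FITC oligonucleotide (15 nM final), react 5 min; add donor/acceptor beads (10 ug/ml final), 10 min; read AlphaScreen. Tdp1 at 1 nM final.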
# PLK1 PBD inh: inhibitors of human PLK1 polo-box domain binding. 360,000 tested, 2.8% active. P53350. Potency, µM, for inactives: max response, negative = inhibition, hits mostly inhibitors. Plk1 PBD binding of FITC phosphopeptide, fluorescence polarization; note: series mostly up to about 57 µM; nearly all actives have a fitted effect of over 65% in size
# VDR inh: blocks the human vitamin D receptor | P11473 | VDR-SRC2-3 peptide fluorescence polarization, 2 h | Potency, µM, for the others: max response, negative = inhibition, hits mostly inhibitors | 400,000 tested, 0.93% active | AID 504847
#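 Compounds are added to VDR with labelled SRC2-3 coactivator peptide and held 2 h at room temperature. Inhibition of the VDR–peptide interaction is then read as a change in fluorescence polarization.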
# GCN5L2 inh: GCN5L2 (KAT2A) acetyltransferase inhibition; Q92830; GCN5L2 HAT assay, ThioGlo1 CoA-SH fluorescence; Potency, µM (series often up to 58.9 µM), for inactives: at the highest dose activity change, negative = inhibition, actives largely listed as inhibitors; 390,000 tested, 0.21% active; AID 504327
#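 GCN5L2 (20nM final) in 50mM HEPES, 0.1mM EDTA pH 7.5, 0.01% Tween-20 was preincubated 15 min at room temperature with compound, then given ThioGlo1 (50uM), H3(1-25) peptide (75uM) and acetyl-CoA (70uM); CoA-thiol fluorescence (Ex340/Em540) was read at 0 and 20 min.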
# TDP1 cell CPT: DT40-hTDP1 cell growth loss with CPT; Potency, µM (highest dose often 46.2 µM), inactives show at the highest dose activity change, negative = growth inhibition, actives largely listed as inhibitors; 420,000 tested, 12% active; chicken DT40 Tdp1-/-;hTDP1 cells + 20 nM CPT, ATP luminescence, 48 h; note: nearly all actives have a fitted effect of over 55% in size
#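 Cell growth measured by CellTiter-Glo luminescence after a minimum 48 h, 37 C compound exposure with 20 nM CPT in Tdp1-knockout DT40 cells stably expressing hTDP1, seeded 400/well; qHTS titration format.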
# Numbers without * were called inactive; ? = inconclusive; . = not tested or not shown; [ ] = dose if it differs, or a comment. Only some compounds are listed: those with a hit (about 18% of all), similar ones and a draw of the others. Calls come from the whole dose curve; as a rule, active = well fitted curve in the direction sought with a large enough effect; inconclusive = small, poorly fitted or top-dose-only effect, or another doubt; inactive = no such curve, though single readings can be large; an effect the other way counts as inactive or inconclusive. % is set by controls: 0 for no effect and ±100 for the full control effect; potency is the fitted concentration of half-maximal effect.
SMILES,DT40 TDP1 no CPT,TDP1 block,PLK1 PBD inh,VDR inh,GCN5L2 inh,TDP1 cell CPT
O=C(c1cccc2ccccc12)N1CCN(S(=O)(=O)c2ccccc2)CC1,-7%,2%,.,1%,.,?
Cc1cccc(CSc2nc(=O)c3c(n2C)NC(=O)CC3c2cc(F)cc(F)c2)c1 (stereo unspecified),6.5µM*,4%,.,3%,-5%,9.2µM*
O=S(=O)(Nc1cccc(Cl)c1)c1ccc(-n2cccn2)cc1,?,.,-14%,-2%,-1%,-29%
COc1ccc(CC(=O)Nc2sc3c(c2C(=O)Nc2cccc(C)c2)CCCCC3)cc1,?,-15%[12.3 µM],.,-8%,-6%,?
Cc1cc(C)c(S(=O)(=O)c2cccc(Cl)c2)c(=O)[nH]1,-7%,.,-5%,9%,-12%,3%
COc1ccc(S(=O)(=O)N2CCCCC2)cc1N(C)S(=O)(=O)c1ccccc1,?,2%[56.1 µM],-10%,9%,?,?
COc1ccc(C(C)(NC(C)=O)c2nc(-c3cccc(F)c3)cs2)cc1 (stereo unspecified),?,.,-1%,.,.,?
C=CCNc1nc(Cl)nc(NCc2ccco2)n1,-5%,.,5%,2%,8%,-22%
NS(=O)(=O)c1ccc(CCNC(c2ccccc2)c2ccccc2)cc1,23µM*,.,-5%,-14%,-3%,?
CCCCSc1nnc(-c2ccc(C)cc2)c2ccccc12,18µM*,-2%,5%,-25%,-9%,21µM*
O=c1c2sc3nc(N4CCOCC4)c4c(c3c2ncn1C(c1ccccc1)c1ccccc1)CCCC4,?,.,2%,-13%,.,?
COc1ccc(N2C(=O)C(Cl)=C(N3CCOCC3)C2=O)cc1,29µM*,.,0%,28µM*,1%,-19%
C/C(=N\NC(=O)CCC(=O)Nc1ccccc1)c1cccs1,-27%,-3%,-9%,0%,-2%,?
Cc1ccc(NC(=O)CCn2cnc3onc(-c4ccc(F)cc4)c3c2=O)c(Br)c1,-13%,4%,.,12%,-6%,-13%
CN(C)S(=O)(=O)c1cccc(CSCc2cccc(S(=O)(=O)N(C)C)c2)c1,2.6µM*,.,-1%,-9%,?,5.8µM*
CCOC(=O)Cc1cc(-c2ccc(O)cc2)nc2ccc3ccccc3c12,?,1%,0%,22%,-8%,?
Cc1nc2ccc(S(=O)(=O)NCC(=O)NCCc3ccc(Cl)cc3)cc2s1,-6%,3%,-10%,-4%,-6%,-24%
CCCCCCCCCCCNC(=O)c1ccoc1C,18µM*,2%,?,79µM*,-10%,21µM*
Cc1c(Cl)cccc1NC(=O)Nc1ccccc1C(N)=O,6.5µM*,0%,?,-7%,-2%,4.1µM*
Cc1cc(CN(C)C(=O)c2cc(COc3ccc4ncccc4c3)on2)on1,6.5µM*,.,-2%,2%,-3%,7.3µM*
c1csc(CCNc2ncnc3sc4c(c23)CCC4)c1,8.2µM*,3%,-12%,-10%,-2%,3.7µM*
COc1ccc2ncc3c(-c4ccc(C)c(C)c4)nn(CC(=O)NC4CCCCC4)c3c2c1,12µM*,8%,.,6%,-3%,8.2µM*
CCOc1cccc(-c2c(C(=O)N/N=C(\C)c3ccncc3)nnn2-c2nonc2N)c1,7%,1%,-8%,-1%,-4%,0%
CC(=O)c1ccc(NC(=S)NC(=O)/C=C/c2ccco2)cc1,?,.,0%,?,-14%,-10%
